Test results: PubChem BioAssay (NCI)
Compounds without any hit were thinned out: in the full panel of roughly 79,000, 15% have a hit. The source made the active and inactive calls. Cut-off read from the data, not from the text of the source: active = growth inhibition above about 70%; inactive = the rest.

Key:
[1] = NCI Yeast Anticancer Drug Screen. Data for the rad52 strain (AID 147);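 note: 0% = growth of vehicle-treated control cultures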; details: S. cerevisiae rad52 mutant growth inhibition, stronger effect = higher value
Method in brief: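 Genetically altered yeast (DNA damage repair defect) treated with compound; inhibition calculated relative to vehicle.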

[2] = NCI Yeast Anticancer Drug Screen. Data for the wt1 strain (AID 149);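 note: 0% = growth of vehicle-treated wt1 cultures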; details: S. cerevisiae wt1 strain (SPY 50644) growth inhibition, stronger effect = higher value
Method in brief: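 wt1 strain grown with compound or vehicle; inhibition taken from the growth difference.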

[3] = NCI Yeast Anticancer Drug Screen. Data for the rad50EPP+ strain (AID 151);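 note: 0% = growth of vehicle-treated control cultures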; details: S. cerevisiae rad50 mutant strain, stronger effect = higher value
Method in brief: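 Strain rad50EPP+; compound exposure; % growth inhibition vs vehicle.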

[4] = NCI Yeast Anticancer Drug Screen. Data for the mgt1 strain (AID 153); details: S. cerevisiae mgt1 mutant growth inhibition, stronger effect = higher value
Method in brief: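 Read-out: yeast growth inhibition vs vehicle control. Strain mgt1, drawn from a panel altered in DNA damage repair or cell cycle control.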

[5] = NCI Yeast Anticancer Drug Screen. Data for the rad50 strain (AID 155);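 note: 0% = growth of vehicle-only cultures of the same strain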; details: S. cerevisiae rad50 strain growth inhibition, stronger effect = higher value
Method in brief: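 DNA repair mutant yeast, compound exposure, growth read-out; inhibition is taken relative to vehicle.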

[6] = NCI Yeast Anticancer Drug Screen. Data for the mec2-1 strain (AID 157); details: S. cerevisiae mec2-1 strain, stronger effect = higher value
Method in brief: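 Cells of the genetically defined mec2-1 yeast strain are incubated with test compound. Inhibition of growth is calculated against vehicle-treated controls.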

[7] = NCI Yeast Anticancer Drug Screen. Data for the rad14 strain (AID 159);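 note: 0% = growth of vehicle-treated control cultures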; details: S. cerevisiae rad14 strain growth inhibition, stronger effect = higher value
Method in brief: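 DNA repair-defective yeast, compound-exposed; % growth inhibition derived by comparison with vehicle-treated controls.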

[8] = NCI Yeast Anticancer Drug Screen. Data for the sgs1 mgt1 strain (AID 161);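 note: 0% = growth of cultures given vehicle only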; details: S. cerevisiae sgs1 mgt1 strain, stronger effect = higher value
Method in brief: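 Inhibition of yeast growth, normalised to vehicle-treated controls, is reported for a strain bearing genetic alterations in DNA damage repair.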

[9] = NCI Yeast Anticancer Drug Screen. Data for the CLN2oe strain (AID 163);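 note: 0% = growth of vehicle-only control cultures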; details: S. cerevisiae CLN2oe strain, stronger effect = higher value
Method in brief: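 Strain altered in cell-cycle control, incubated with compound; growth compared to solvent-treated controls.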

[10] = NCI Yeast Anticancer Drug Screen. Data for the cln2 rad14 strain (AID 165);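 note: 0% = growth equal to vehicle treated cultures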; details: S. cerevisiae cln2 rad14 strain, stronger effect = higher value
Method in brief: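 The screen exposed genetically defined yeast (cln2 rad14) to test compounds and scored growth inhibition relative to vehicle-treated controls.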

[11] = NCI Yeast Anticancer Drug Screen. Data for the bub3 strain (AID 167); details: S. cerevisiae bub3 mutant strain, stronger effect = higher value
Method in brief: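 In this screen, a yeast mutant lacking normal mitotic checkpoint function is challenged with compound. Relative growth versus vehicle gives the inhibition value.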

[12] = NCI Yeast Anticancer Drug Screen. Data for the wt2 strain (AID 169);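 note: 0% = growth of vehicle-treated yeast cultures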; details: S. cerevisiae wt2 strain growth inhibition, stronger effect = higher value
Method in brief: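 Steps: yeast strain treated with compound; growth recorded; inhibition calculated relative to cultures given vehicle alone.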

[13] = NCI Yeast Anticancer Drug Screen. Data for the mlh1 strain (AID 171);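 note: 0% = growth of vehicle-treated control cultures of the same strain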; details: S. cerevisiae mlh1 strain growth inhibition, stronger effect = higher value
Method in brief: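 Yeast screen: mutant strain plus compound, growth scored against vehicle control wells.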

[14] = NCI Yeast Anticancer Drug Screen. Data for the sgs1 strain (AID 173);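 note: 0% = growth of vehicle-only control cultures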; details: S. cerevisiae sgs1 mutant, stronger effect = higher value
Method in brief: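 Inhibition of yeast growth served as the measure. The mutant strain was treated with each compound, and growth was normalised to cultures receiving vehicle alone.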

[15] = NCI Yeast Anticancer Drug Screen. Data for the mlh1 rad18 strain (AID 175); details: S. cerevisiae mlh1 rad18 strain growth inhibition, stronger effect = higher value
Method in brief: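 Compound-treated yeast growth, normalised to vehicle controls. Strain bears defined DNA repair mutations.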

[16] = NCI Yeast Anticancer Drug Screen. Data for the rad18 strain (AID 177); details: S. cerevisiae rad18 mutant growth inhibition, stronger effect = higher value
Method in brief: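 Inhibition values reflect reduced yeast growth compared with vehicle-treated controls, using a strain engineered with a DNA damage repair defect.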

[17] = at 5.0 µM (retest, dose inferred, filed as 0.5)
[18] = at 50.0 µM (retest, dose inferred, filed as 5.0)

Measured: growth inhibition

Cc1nc2sc3c(c2c(=O)o1)CCCC3
inactive: [1]; at 1.2 µM 0% | [1]; at 3.7 µM 2% | [1]; at 11.0 µM 1% | [1]; at 33.0 µM 6% | [1]; at 100.0 µM 4% | [2]; at 1.2 µM -1% | [2]; at 3.7 µM 0% | [2]; at 11.0 µM 1% | [2]; at 33.0 µM -1% | [2]; at 100.0 µM 2% | [3]; at 1.2 µM -6% | [3]; at 3.7 µM -8% | [3]; at 11.0 µM -10% | [3]; at 33.0 µM -3% | [3]; at 100.0 µM -1% | [4]; at 1.2 µM -1% | [4]; at 3.7 µM -1% | [4]; at 11.0 µM 18% | [4]; at 33.0 µM -2% | [4]; at 100.0 µM 7% | [5]; at 1.2 µM 0% | [5]; at 3.7 µM 2% | [5]; [17] 18% | [5]; at 11.0 µM -11% | [5]; at 33.0 µM 7% | [5]; [18] 10% | [5]; at 50.0 µM 4.2% | [5]; at 100.0 µM 5% | [6]; at 1.2 µM 2% | [6]; at 3.7 µM 2% | [6]; [17] 5% | [6]; at 11.0 µM 2% | [6]; at 33.0 µM 6% | [6]; [18] -4% | [6]; at 50.0 µM 25.3% | [6]; at 100.0 µM 6% | [7]; at 1.2 µM 0% | [7]; at 3.7 µM -4% | [7]; at 11.0 µM 2% | [7]; at 33.0 µM 13% | [7]; at 100.0 µM 10% | [8]; [17] -6% | [8]; [18] 14% | [8]; at 50.0 µM 26.6% | [9]; at 1.2 µM -1% | [9]; at 3.7 µM 1% | [9]; at 11.0 µM 2% | [9]; at 33.0 µM 6% | [9]; at 100.0 µM 14% | [10]; [17] 23% | [10]; [18] 3% | [10]; at 50.0 µM 4.5% | [11]; at 1.2 µM 6% | [11]; at 3.7 µM 18% | [11]; [17] 30% | [11]; at 11.0 µM 31% | [11]; at 33.0 µM 39% | [11]; [18] 51% | [11]; at 100.0 µM 28% | [12]; at 1.2 µM -1% | [12]; at 3.7 µM 1% | [12]; at 11.0 µM 1% | [12]; at 33.0 µM 3% | [12]; at 100.0 µM 4% | [13]; at 1.2 µM 1% | [13]; at 3.7 µM -3% | [13]; at 11.0 µM 5% | [13]; at 33.0 µM 2% | [13]; at 100.0 µM 2% | [14]; at 1.2 µM -2% | [14]; at 3.7 µM -4% | [14]; at 11.0 µM -2% | [14]; at 33.0 µM 1% | [14]; at 100.0 µM 2% | [15]; [17] -2% | [15]; [18] -2% | [15]; at 50.0 µM 26% | [16]; at 1.2 µM -3% | [16]; at 3.7 µM -3% | [16]; at 11.0 µM -4% | [16]; at 33.0 µM -15% | [16]; at 100.0 µM 1%
active: [11]; at 50.0 µM 72.9%

COc1cc(C(=O)C=O)cc(OC)c1OC
inactive: [1]; at 1.2 µM 1% | [1]; at 3.7 µM 3% | [1]; at 11.0 µM 1% | [1]; at 33.0 µM 0% | [2]; at 1.2 µM -3% | [2]; at 3.7 µM -4% | [2]; at 11.0 µM -7% | [2]; at 33.0 µM -5% | [2]; at 100.0 µM 61% | [3]; at 1.2 µM 1% | [3]; at 3.7 µM 5% | [3]; at 11.0 µM 6% | [3]; at 33.0 µM 16% | [3]; at 100.0 µM 58% | [4]; at 1.2 µM 1% | [4]; at 3.7 µM -3% | [4]; at 11.0 µM -4% | [4]; at 33.0 µM 14% | [5]; at 1.2 µM 0% | [5]; at 3.7 µM -5% | [5]; [17] -156% | [5]; at 11.0 µM 9% | [5]; at 33.0 µM 19% | [5]; [18] 44% | [5]; at 50.0 µM 44.3% | [6]; at 1.2 µM 1% | [6]; at 3.7 µM -1% | [6]; [17] -53% | [6]; at 11.0 µM 6% | [6]; at 33.0 µM -4% | [6]; [18] 3% | [6]; at 50.0 µM 57% | [7]; at 1.2 µM -3% | [7]; at 3.7 µM -7% | [7]; at 11.0 µM -5% | [7]; at 33.0 µM 9% | [8]; [17] -67% | [8]; [18] 60% | [9]; at 1.2 µM 0% | [9]; at 3.7 µM -5% | [9]; at 11.0 µM -7% | [9]; at 33.0 µM 6% | [10]; [17] -65% | [10]; [18] 8% | [10]; at 50.0 µM 37.5% | [11]; at 1.2 µM -6% | [11]; at 3.7 µM -6% | [11]; [17] -66% | [11]; at 11.0 µM -8% | [11]; at 33.0 µM -8% | [11]; [18] 33% | [11]; at 50.0 µM 31.9% | [12]; at 1.2 µM 2% | [12]; at 3.7 µM 1% | [12]; at 11.0 µM 0% | [12]; at 33.0 µM 0% | [13]; at 1.2 µM 9% | [13]; at 3.7 µM -3% | [13]; at 11.0 µM -6% | [13]; at 33.0 µM -8% | [14]; at 1.2 µM 1% | [14]; at 3.7 µM 4% | [14]; at 11.0 µM 3% | [14]; at 33.0 µM 31% | [15]; [17] -129% | [15]; [18] 52% | [15]; at 50.0 µM 67.4% | [16]; at 1.2 µM 0% | [16]; at 3.7 µM -2% | [16]; at 11.0 µM -2% | [16]; at 33.0 µM 5%
active: [1]; at 100.0 µM 86% | [4]; at 100.0 µM 94% | [5]; at 100.0 µM 91% | [6]; at 100.0 µM 90% | [7]; at 100.0 µM 95% | [8]; at 50.0 µM 73% | [9]; at 100.0 µM 85% | [11]; at 100.0 µM 87% | [12]; at 100.0 µM 88% | [13]; at 100.0 µM 88% | [14]; at 100.0 µM 97% | [16]; at 100.0 µM 91%
